Each compound was assayed on wheat germ agglutinin (Triticum aestivum), Alexa647-labelled (assay: Alexa647-WGA lectin binding to printed small molecules – biochemical, small-molecule microarray, 635/667 nm fluorescence, artefact control for SMM control-protein annotation, profiling panel (AID 1140;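 also: score merges 667 nm feature emission with signal to noise over triplicate slides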)). Settings: WGA-A647 binding, 635 nm fluorescence, higher = more signal.

| Structure (SMILES) | composite z-score |
| --- | --- |
| NCCCCCNC(=O)[C@@H]1C[C@@H]2C(=O)N3CCC[C@H]3C(=O)N2[C@@H]1c1cccc(OCCO)c1 | 0.881 |
| C=CC[C@]1(C(=O)NCc2ccccc2)N=C(c2ccc(OCCCO)cc2)O[C@H]1c1ccccc1 | 0.366 |
| COCCOC(=O)N1C(=O)[C@@]2(c3cc(C#CCNC(N)=O)ccc31)[C@H](c1ccc(O)cc1)N1[C@H](c3ccccc3)[C@H](c3ccccc3)OC(=O)[C@H]1[C@@H]2C(=O)N1CCCCCCC1 | 0.566 |
| O=C1[C@H]2[C@H]3[C@H](O)[C@H](O)CC(=NO[C@@H]4O[C@H](CO)[C@@H](O)[C@H](O)[C@H]4O)[C@@H]3CC[C@H]2C(=O)N1Cc1ccc2c(c1)OCO2 | 0.63 |
| O=C1[C@H]2[C@H]3[C@H](O)[C@H](O)CC(=NOCc4ccccc4)[C@@H]3CC[C@H]2C(=O)N1C1CCCCC1 | -0.0558 |
| O=C1[C@H]2[C@H]3[C@H](O)[C@H](O)CC(=NO[C@@H]4O[C@H](CO)[C@@H](O)[C@H](O)[C@H]4O)[C@H]3CC[C@H]2C(=O)N1Cc1ccc2c(c1)OCO2 | -0.205 |
| O=C(NN=C1C[C@@H](O)[C@@H](O)[C@@H]2[C@@H]3C(=O)N(c4cccc(Oc5ccccc5)c4)C(=O)[C@@H]3CC[C@H]12)OCc1ccccc1 | 0.557 |
| CC(C)CON=C1C[C@@H](O)[C@@H](O)[C@@H]2[C@@H]3C(=O)N([C@@H](C)c4ccccc4)C(=O)[C@@H]3CC[C@H]12 | 0.122 |
| CC(=O)O[C@H]1C2=C(C(=O)[C@@H]3O[C@@H]31)[C@H]1C(C)O[C@@H]2[C@@]23C(=O)[C@@H]4O[C@@H]4[C@@H](O)C2=CO[C@H](C)[C@@H]13 (stereo partly drawn) | -0.933 |
| CC(C)(C)N1C(=O)[C@H]2[C@H]3[C@H](O)[C@H](O)CC(=NOCc4ccccc4)[C@@H]3CC[C@H]2C1=O | 0.441 |
| O=C1[C@H]2[C@H]3[C@H](O)[C@H](O)CC(=NOC[C@@H](O)COCc4ccco4)[C@H]3CC[C@H]2C(=O)N1c1cccc(Oc2ccccc2)c1 | 0.503 |
| CC(C)=CCCC(C)=CCON=C1C[C@@H](O)[C@@H](O)[C@@H]2[C@@H]3C(=O)N(C[C@@H]4CCCO4)C(=O)[C@@H]3CC[C@@H]12 | 0.59 |
| Cc1ccc(S(=O)(=O)N[C@@H]2COC(=O)[C@H](C)COC(=O)CC=C[C@H]2C)cc1 | -0.277 |
| CCc1cc2c(nc1CC)CCN(CCC(C)=NO[C@@H](C)c1cc(-c3c(C)cc(C)cc3C)no1)C2 | 0.0999 |
| CC(=O)OC[C@H]1O[C@@H](ON=C(C)CCN2CCc3nc(-c4ccccc4)c(-c4ccccc4)cc3C2)[C@H](OC(C)=O)[C@@H](OC(C)=O)[C@@H]1OC(C)=O | 0.491 |
| Cc1ccc(S[C@]2(C(=O)NCC(F)(F)F)CC(=O)N(Cc3ccccc3Cl)[C@@H]2c2ccc(CO)cc2I)cc1 | 1.13 |
| CO[C@@H]1COC(=O)CC=C[C@@H](C)COC(=O)[C@H](COCc2ccccc2)NC(=O)CC=C[C@H]1C | -0.672 |
| O[C@@H](Cc1ccccc1)[C@H]1C2C=CCCC(c3ccccc3)=C2CN1Cc1cccc(Cl)c1 (stereo partly drawn) | 0.875 |
| CC(=O)OC[C@H]1O[C@H](CCON=C[C@@H](C)[C@H](OCc2ccccc2)C(C)C)C=C[C@@H]1OC(C)=O | 0.156 |
| CC1(C)OCC(C(O)C2=CCCCC2=O)CO1 (stereo not drawn) | 0.731 |
| CO[C@@H]1COC(=O)CC=C[C@@H](C)[C@@H]2C=C[C@H](O)[C@@H](COC(=O)[C@H](C)NC(=O)CC=C[C@H]1C)O2 | -0.17 |
| CCCCCN1CC=CC23O[C@@H]4C=CCOC(=O)[C@@H]4[C@H]2C(=O)N(CCCCCCO)[C@@H]3C1=O (stereo partly drawn) | -0.416 |
| COCCCNC(=O)[C@@]1(C)c2ccccc2C(=O)N(Cc2ccc(OC(F)(F)F)cc2)[C@H]1c1ccc(CO)cc1 | -1.18 |
| CC(C)[C@@H](OCc1ccccc1)[C@H](C)C=NO[C@H](C)c1cn([C@H](CO)Cc2ccccc2)nn1 | 0.106 |
| c1ccc(C2NCCc3c2[nH]c2ccccc32)cc1 (stereo not drawn) | 0.466 |
| O=C1NC(=O)C2C1C=CC(C(O)Cc1ccccc1)N2Nc1ccccn1 (stereo not drawn) | 0.639 |
| CCOC(=O)[C@H](Cc1ccccc1)NC(=O)CCC1CC(OC(=O)NCCc2ccc(F)cc2)CC2(CCCC(COC(=O)NCC(c3ccccc3)c3ccccc3)O2)O1 (stereo partly drawn) | 0.554 |
| COCCOC(=O)N1C(=O)[C@@]2(c3cc(C#Cc4ccc(OC)cc4)ccc31)[C@H](C(=O)N1CCN(c3ncccn3)CC1)[C@H]1C(=O)O[C@H](c3ccccc3)[C@H](c3ccccc3)N1[C@@H]2c1ccc(OCCO)cc1 | 0.769 |

From PubChem BioAssay
